uPA surface inh: inhibitors of cell surface uPA generation; cell surface uPA generation assay, qHTS; Potency, µM (highest dose often 38.3 µM), inactives show top-dose activity change, negative = inhibition, hits mostly inhibitors; 0.31% of 330,000 active; active = well fitted inhibition curve with a large enough effect; inconclusive = small, poorly fitted or top-dose-only effect; inactive = no such curve, though single readings can be large or run the other way; tested in mouse RAW 264.7 cells; note: potency is the fitted concentration of half-maximal effect; nearly all actives have a fitted effect of over 55% in size
HT1080NT lethal: kills 2HG-producing HT-1080-NT fibrosarcoma cells; HT-1080-NT fibrosarcoma viability, CellTiter-Glo ATP luminescence, 48 h; Potency, µM (top dose mostly 46.1 µM), for inactives: at the highest dose activity, negative = less viability, most hits filed as cytotoxic; 1.6% of 360,000 active; AID 686970;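 note: NT is the 2HG producing partner of a matched IDH1 knockdown line; potency is the fitted concentration of half-maximal effect; 0% = DMSO-treated cells and -100% = media-only wells without cells; nearly all actives have a fitted effect of over 55% in size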
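HT-1080-NT; 750 cells/well; 5% FBS RPMI; 48 h compound, 37 degrees C; CellTiter-Glo luminescence; curve fitting and curve-class assignment.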
IL1B secr inh: inflammasome signaling inhibition, IL-1 beta readout. THP-1 LPS/ATP IL-1B secretion, AlphaLISA, 16 h; stronger effect = lower value. activity change, % at 57.5 µM. 4.7% of 360,000 active; in the data active = activity change below about -50%; inconclusive = mostly about -30% to -49%
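Secreted IL-1B measured by AlphaLISA bead assay after 16 h compound exposure of THP-1 cells; compounds (final up to 57.5 uM) added 1 h before LPS (250 ng/mL) and ATP (1.25 mM) stimulation; lower signal means less secretion.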
TDP1 cell CPT: DT40-hTDP1 cell growth loss with CPT. chicken DT40 Tdp1-/-;hTDP1 cells + 20 nM CPT, ATP luminescence, 48 h. Potency, µM (top dose mostly 46.2 µM), for the others: at the top dose activity change, negative = growth inhibition, actives largely listed as inhibitors. 12% of 420,000 active; note: potency is the fitted concentration of half-maximal effect; nearly all actives have a fitted effect of over 55% in size
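Cell growth measured by CellTiter-Glo luminescence after a minimum 48 h, 37 C compound exposure with 20 nM CPT in Tdp1-knockout DT40 cells stably expressing hTDP1, seeded 400/well; qHTS titration format.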
HT1080 IDH1KD tx: kills HT-1080 cells with IDH1 knockdown | 2% of 360,000 active | AID 686971 | HT-1080 IDH1 knockdown viability, ATP luminescence, 48 h | Potency, µM (series often up to 46.1 µM), for the others: top-dose activity, negative = toxicity, actives largely listed as cytotoxic;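 note: potency is the fitted concentration of half-maximal effect; 0% = DMSO wells and -100% = cell-free medium wells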
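Viability of IDH1-knockdown HT-1080 fibrosarcoma cells was assessed by CellTiter-Glo after 48 h at 37 °C with titrated compound; concentration-effect curves were classified by fit quality and response size.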
DT40 TDP1 no CPT: qHTS for Inhibitors of human tyrosyl-DNA phosphodiesterase 1 (TDP1): qHTS in cells in absence of CPT | DT40 Tdp1-/- hTDP1 cells, no CPT, ATP luminescence, 48 h | Potency, µM (top dose mostly 46.2 µM), inactives show top-dose activity change, negative = growth inhibition, actives largely listed as inhibitors | 15% of 420,000 active | AID 686978, 2013; note: potency is the fitted concentration of half-maximal effect; nearly all actives have a fitted effect of over 55% in size
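Growth kinetics read by CellTiter-Glo luminescence after ≥48 hr at 37 °C. Cells: DT40 Tdp1-/- stably carrying human TDP1, 400 per well, compound exposure in the absence of CPT (DMSO vehicle).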
Starred values were filed as active, the others as inactive; ? = inconclusive; · = no result shown; ! = not active in a repeat; [ ] = dose if it differs, or a comment. This is a sample that favours compounds with a hit; in the whole collection about 19% have one here. Unless noted, calls come from the whole dose curve; as a rule, active = well fitted curve in the direction sought with a large enough effect; inconclusive = small, poorly fitted or top-dose-only effect, or another doubt; inactive = no such curve, though single readings can be large; an effect the other way counts as inactive or inconclusive. Unless noted, % is set by controls: 0 for no effect and ±100 for the full control effect.

SMILES	uPA surface inh	HT1080NT lethal	IL1B secr inh	TDP1 cell CPT	HT1080 IDH1KD tx	DT40 TDP1 no CPT
COc1ccc2nc3oc(C(=O)NC4CCN(Cc5ccccc5)CC4)cc3cc2c1	-1%	?	-9	18µM*	-21%	18µM*
Cc1cccc(NC(=S)NC2CCCC2)c1	-2%	19%	29	?	27%	15µM*
Cn1c2ccccc2c(=O)c2cc(C#Cc3ccc(N)cc3)ccc21	?	-14%	4	?	-27%	?
Cc1ccc(CC(=O)NO)cc1	·	-2%	·	?	19%	-16%
COc1ccc(-c2cc(C(=O)Nc3cc(C)on3)c3ccccc3n2)c(OC)c1	4%	1%	28	12µM*	1%	9.2µM*
Cc1[nH]n(-c2ccccc2)c(=O)c1C=Nc1cccc2cccnc12	-6%	-21%	56	0.65µM*	?	0.92µM*
COC(=O)c1ccc2nc(-c3ccc(OC)c(OC)c3)c(Cc3ccc(OC)cc3C)n2c1	·	-9%	30	?	?	26µM*
O=C(Nc1ccc(N2CCOCC2)cc1)c1cccc(S(=O)(=O)N2CCCCC2)c1	7%	?	-13	15µM*	-3%	15µM*
Cc1cccc2cc(CN(CC3CCCO3)C(=O)C3CC3)c(N(C)C)nc12 (centres undefined)	·	·	·	-3%[9.04 µM]	·	1%
O=C(COc1ccc(F)c(Cl)c1)Nc1ccc(N2CCOCC2)cc1	1%	-4%	-9	16µM*	-6%	?
COc1ccc(O)c(CN2CCCC(N3CCN(c4ccc(F)cc4)CC3)C2)c1 (centres undefined)	-3%	0%	-3	?	7%	?
Cc1ccc(OCC(=O)Nc2ccncc2)c(C)c1	15%	-1%	9	21µM*	-1%	8.2µM*
COc1cc(OC)c(NC(=O)Cn2cnc3sc(C)c(S(=O)(=O)N4CCN(C)CC4)c3c2=O)cc1Cl	·	·	·	-14%	·	-12%
CCOC(=O)c1nn(-c2ccc(F)cc2)cc1O	-1%	?	-7	13%	15%	11%
CC1CCCC(NC(=O)c2cccc(S(=O)(=O)N3CCCCC3)c2)C1C (centres undefined)	0%	-1%	-23	21µM*	2%	?
COc1ccc(NC(=O)Nc2nnc(C(C)(C)C)s2)cc1	23%	5%	-26	-26%	2%	?
O=C(CC1NCCNC1=O)Nc1ccc(F)c(Cl)c1 (centres undefined)	·	·	·	-7%	·	-16%
O=C(CSCc1cccc(Br)c1)NC1CC1	1%	9%	-4	-13%	11%	-15%
CC(=O)Nc1ccccc1-c1nc2ccccc2n(C(C)C(=O)Nc2cc(Cl)ccc2C)c1=O (centres undefined)	·	·	·	?	·	26µM*
CCCCn1c(NC(=O)c2ccccc2)c(C#N)c2nc3ccccc3nc21	-24%	8.9µM*	-23	26µM*	?	18µM*
COc1cccc(C(O)c2nc(-c3ccc(F)c(Cl)c3)cs2)c1 (centres undefined)	·	?	-24	16µM*	?	?
Cc1cccc(C)c1NC(=O)Cn1c(=O)n(CCCS(=O)(=O)C2CCCCC2)c(=O)c2ccccc21	·	·	·	-3%	·	?
O=C1C(=C(c2ccccc2)N2CCOCC2)Cc2ccccc21	·	15µM*	-104*	1.2µM*	4.6µM*	0.82µM*
CCOC(=O)c1c(C)oc2nc(C)nc(Nc3cccc(OC)c3)c12	·	·	·	-27%	·	-25%
O=C(C[n+]1ccc(/C=C/c2ccccc2)cc1)c1ccc2c(c1)OCCO2	-9%	?	-94*	?	16µM*	9.2µM*
SMILES	uPA surface inh	HT1080NT lethal	IL1B secr inh	TDP1 cell CPT	HT1080 IDH1KD tx	DT40 TDP1 no CPT
CN1CCN(c2ccc(CNS(=O)(=O)Cc3ccc(Cl)cc3)cc2)CC1	12%	26%	19	?	11%	16µM*
COC(=O)c1c2c(nc3ccccc13)CCC2	3%	-7%	22	-20%	0%	?
NC(Cc1ccc(F)cc1)c1csc(Nc2nccc(C(F)(F)F)n2)n1 (centres undefined)	·	23µM*	-59*	?	15µM*	15µM*
Cn1c(=O)c2sccc2n2c(CCC(=O)NCc3ccc(F)cc3)nnc12	·	·	·	4%	·	0%
Cc1cccc(NC(=O)CNC(=O)CN2CCN(C)CC2)c1C	0%	-3%	4	7%	2%	-8%
NC(Cc1cc(I)c(Oc2cc(I)c(O)c(I)c2)c(I)c1)C(=O)O (centres undefined)	·	·	·	7%	·	-14%
C[C@H](CO)N1C[C@H](C)[C@@H](CN(C)C(=O)Nc2ccc(C(F)(F)F)cc2)Oc2c(NC(=O)Nc3ccc4c(c3)OCO4)cccc2C1=O	-2%	-23%	?	?	-9%	18µM*
CN(CCC1CCOCC1)C(=O)c1cc(COc2c(F)cccc2F)on1	-7%	7%	1	?	0%	1%
COc1cc(CCC(=O)Nc2cc(C)cc(C)c2)cc(OC)c1OC	-6%	9%	24	-25%	?	16µM*
CCc1nc2c(OCc3ccc(C(=O)OC)cc3)cccn2c1N(C)C(=O)c1ccc(C)cc1	·	-5%	20	23µM*	-26%	18µM*
COc1ccccc1CCNC(=O)Cc1c(C)c2ccc(O)cc2oc1=O	·	·	·	8%	·	-17%
COc1cccc(N2CCN(c3c(C#N)c(C(F)(F)F)nn3C)CC2)c1	9%	-12%	-51*	23µM*	-17%	8.2µM*
Cc1nc2ccccn2c1C(=O)N/N=C/c1cc(C)n(-c2ccc(Cl)cc2)c1C	4%	-11%	6	16µM*	-20%	15µM*
CCOC(=O)C(=CNc1ccc(Oc2cncc(Cl)c2)nc1)C(=O)OCC	1%	-13%	12	-13%	-13%	?
Cn1c(Cl)cnc1C1CC(=O)c2cc(Cl)ccc2O1 (centres undefined)	-12%	?	-95*	4.1µM*	9.2µM*	2.6µM*
CC(C)Oc1ccc(CNC(=O)C2CCCCN2S(=O)(=O)c2ccc(F)cc2)cc1 (centres undefined)	·	·	·	-37%	·	-28%
CC(C)NC(=O)CSc1c2c(nc3ccccc13)CCCC2	-2%	10%	34	-2%	10%	?

Screening data (PubChem)
